From PMC4336329 (PLoS ONE, 2015)
About 14,000 (4.5%) of roughly 310,000 compounds showed an effect of 50% or more. The effect is printed as a negative number. The sample as a whole holds a higher share of strong results than the screen did.

These molecules were tested against human ether-à-go-go-related gene (hERG) potassium channel (human, UniProt Q12809) (assay: primary screen, population patch clamp on CHO cells stably expressing hERG; higher = less effect of the substance).
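Also: peak tail current of the secondary pulse compared with the same well before compound.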

human ether-à-go-go-related gene (hERG) potassium channel, sequence (Q12809 whole entry, looked up): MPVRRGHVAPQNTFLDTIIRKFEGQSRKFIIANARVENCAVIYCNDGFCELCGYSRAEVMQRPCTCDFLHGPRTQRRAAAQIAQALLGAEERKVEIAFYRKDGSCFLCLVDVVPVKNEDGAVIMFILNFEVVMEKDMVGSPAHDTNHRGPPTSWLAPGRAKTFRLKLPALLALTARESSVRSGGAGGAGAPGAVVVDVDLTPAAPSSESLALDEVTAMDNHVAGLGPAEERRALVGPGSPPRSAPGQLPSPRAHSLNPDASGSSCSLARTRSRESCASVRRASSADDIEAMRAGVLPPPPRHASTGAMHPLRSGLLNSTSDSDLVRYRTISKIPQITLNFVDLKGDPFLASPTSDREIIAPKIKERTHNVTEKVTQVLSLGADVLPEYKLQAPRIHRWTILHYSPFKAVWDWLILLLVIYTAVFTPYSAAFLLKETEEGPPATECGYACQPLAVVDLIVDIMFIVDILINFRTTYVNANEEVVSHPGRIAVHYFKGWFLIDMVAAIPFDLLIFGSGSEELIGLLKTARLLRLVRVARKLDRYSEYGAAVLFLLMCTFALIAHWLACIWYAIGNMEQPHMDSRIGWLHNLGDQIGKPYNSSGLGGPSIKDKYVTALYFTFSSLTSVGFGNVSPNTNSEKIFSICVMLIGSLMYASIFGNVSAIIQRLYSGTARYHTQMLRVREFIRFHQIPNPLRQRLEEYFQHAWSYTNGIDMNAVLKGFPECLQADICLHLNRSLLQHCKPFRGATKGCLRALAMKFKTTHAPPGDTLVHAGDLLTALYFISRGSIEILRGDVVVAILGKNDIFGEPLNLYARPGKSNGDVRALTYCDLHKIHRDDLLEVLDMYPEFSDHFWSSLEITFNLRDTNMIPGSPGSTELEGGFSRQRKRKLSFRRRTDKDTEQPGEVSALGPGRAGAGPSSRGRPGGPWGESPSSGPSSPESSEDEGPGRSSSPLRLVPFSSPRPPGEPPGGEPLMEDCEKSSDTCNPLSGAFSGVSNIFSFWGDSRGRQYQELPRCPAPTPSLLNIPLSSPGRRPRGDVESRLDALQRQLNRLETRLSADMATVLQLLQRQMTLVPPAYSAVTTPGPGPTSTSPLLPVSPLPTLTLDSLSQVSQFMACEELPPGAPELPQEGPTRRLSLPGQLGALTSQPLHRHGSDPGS

Row | SMILES | hERG current change (%, negative = inhibition) at 10uM
1 | Cc1cc(C)cc(NC(=S)Nc2ccccn2)c1 | -8.14%
2 | CC(C)CN(CCCNC(=O)CN1N=C(c2ccc(Cl)cc2)CCC1=O)CC(C)C | -21.8%
3 | CCOC(=O)c1[nH]ncc1CN1CCCC(C(=O)c2cc(Cl)ccc2OC)C1 (stereo not drawn) | -71.1%
4 | COCCNC(=O)CN(C(=O)CCC(=O)Nc1ccccn1)c1ccc(F)c(Cl)c1 | 4.59%
5 | CC1CCCCN1S(=O)(=O)c1ccc(C(=O)N(CCCN(C)C)c2nc3ccc(Br)cc3s2)cc1.Cl (stereo not drawn) | -37%
6 | CC(=O)c1cccc(NC(=O)/C(=C\c2ccco2)NC(=O)c2cccs2)c1 | -9.8%
7 | CCOC(=O)N1CCC(N2C(=O)c3ccccc3C2Nc2ccccc2C)CC1 (stereo not drawn) | -46.5%
8 | COc1ccc2oc(C(=O)OCC(=O)NC3CC3)c(C)c2c1 | 11%
9 | O=C(NCCCN1CCOCC1)c1cc(-c2ccc(Cl)s2)nc2ccccc12 | -44.1%
10 | COc1cc(CCCN2C(=O)C(=O)NC[C@@H]2CC2CCCCC2)cc(OC)c1OC | 4%
11 | CC(NC(=O)C1CCCN(S(=O)(=O)c2cccs2)C1)c1ccccc1 (stereo not drawn) | 6.73%
12 | O=C1C=C(O)c2cccc3cccc1c23 | 28.3%
13 | O=C(CCCn1c(SCc2cccc([N+](=O)[O-])c2)nc2ccccc2c1=O)NCC1CCCO1 (stereo not drawn) | -59.7%
14 | CCn1c(C(=O)N2CCC(C(=O)NCc3cccs3)CC2)cc2sccc21 | -63%
15 | Cc1ccc(N(C(=O)c2ccc3c(c2)OCO3)C2C=CS(=O)(=O)C2)cc1 (stereo not drawn) | -29.7%
16 | O=C(CN1CCN(S(=O)(=O)c2ccccc2)CC1)N1CCCCC1 | 10.8%
17 | Nc1c(N=O)c(=O)[nH]c(=O)n1-c1ccccc1 | 10.2%
18 | Cc1cc(N2CCN(c3ccc(F)cc3)CC2)n2ncnc2n1 | -57.6%
19 | CCCCCCCNC(=O)CC(NS(=O)(=O)c1ccc(NC(C)=O)cc1)C(C)C (stereo not drawn) | 3.19%
20 | O=C(Nc1ccc(C(=O)N2CCCC2)cc1)c1ccccc1Br | 19.8%
21 | COc1cc(C(=O)N(Cc2ccc(C)o2)C2CCS(=O)(=O)C2)cc(OC)c1OC (stereo not drawn) | 14.4%
22 | C(=C\c1ccncc1)/c1ccccc1 | -10.6%
23 | O=C(NCc1cccs1)c1cnc(Cl)c(Cl)c1 | 11.7%

Row | SMILES | hERG current change (%, negative = inhibition) at 10uM
24 | Brc1ccccc1-c1nnc(COc2ncnc3c2cnn3-c2ccccc2)o1 | 7.27%
25 | O=C(NCc1ccc(F)cc1)c1cccnc1C(=O)O | 13.5%
26 | Cc1ccc(N2C(=O)N(CC(=O)Nc3cccc(Cl)c3)C(=O)C2C)cc1 (stereo not drawn) | -14.9%
27 | CC(=O)c1ccccc1OCCCN1CCCCC1.O=C(O)C(=O)O | -31.8%
28 | Cn1c(C(=O)NCCCN2CCN(c3ccccc3F)CC2)cc2c(=O)n(C)c3ccccc3c21 | -11.7%
29 | COCCNc1ccc(S(=O)(=O)N2CCCC2)cn1 | 13.2%
30 | CCOc1cc(CNCCO)cc(Br)c1OCc1ccc(Cl)cc1.Cl | -16.5%
31 | O=C(CNC(=O)C12CC3CC(CC(C3)C1)C2)N/N=C\c1ccco1 | 5.05%
32 | CC(NC(=O)CN1CCCC1)c1ccccc1 (stereo not drawn) | 21%
33 | Cc1ccc(C(=O)c2c3ccc(C(F)(F)F)cc3[n+]([O-])n2CCCC(N)=O)cc1 | -62.9%
34 | O=C(NC1CCCCC1)Oc1ccccc1 | 17.2%
35 | Br.COC(=O)COc1ccc(C(=O)Cn2c(NCCCO)nc3ccccc32)cc1 | -2.45%
36 | O=C(NCCO)/C(=C\c1ccco1)NC(=O)c1ccco1 | 1.44%
37 | O=C(c1ccc(C(F)(F)F)cc1)C1CCCN(Cc2cccn2-c2ncccn2)C1 (stereo not drawn) | -80.3%
38 | CCOc1ccc2nc(SCC(=O)NCc3ccc4c(c3)OCO4)[nH]c2c1 | -24.2%
39 | CCCCn1nnc(NC(=S)NC(=O)c2cccs2)n1 | 9.16%
40 | CCOC(=O)COc1ccc(C(=O)Nc2cccc(Cl)c2C)cc1 | 18.9%
41 | Cc1ccccc1N1CCN(Cc2nc(Cc3ccccc3F)no2)CC1 | -3.53%
42 | Cc1cc(C)cc(C(=O)NC(CC(N)=O)c2ccc(N3CCC(Br)CC3)c([N+](=O)[O-])c2)c1 (stereo not drawn) | -16.1%
43 | O=C(CCn1nc(-c2ccc(Cl)cc2)ccc1=O)N1CCN(c2ccc(F)cc2)CC1 | -52.9%
44 | N#CCCn1cc(C(=O)O)c(-c2cc3ccccc3o2)n1 | 24.6%
45 | Cc1ccc(N(CC(=O)N2CCN(c3ccc(F)cc3)CC2)S(=O)(=O)c2c(C)noc2C)cc1 | -39.5%
